An excerpt weighted towards active compounds, which were near 0.43% of everything screened.
GLA inh pH 4.5 = qHTS Assay for Inhibitors of Human alpha-Galactosidase at pH 4.5; Alpha-galactosidase A (Homo sapiens), P06280; purified enzyme, 4-MU-alpha-Gal fluorescence, pH 4.5; activity change, negative = inhibition, % at 105 µM; 230,000 tested, under 10 active; AID 1467, 2008;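 note: 0% = full activity with enzyme and -100% = basal without enzyme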
N370S GC mod = qHTS Assay for Inhibitors and Activators of N370S glucocerebrosidase as a Potential Chaperone Treatment of Gaucher Disease; AID 2101, 2009; Lysosomal acid glucosylceramidase (Homo sapiens), P04062; Potency, µM (highest dose often 59.4 µM), inactives show top-dose activity change, negative = inhibition, usual class: inhibitors; 330,000 tested, 0.092% active; N370S GC spleen homogenate, 4MU-glucoside fluorescence;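 note: potency is the fitted concentration of half-maximal effect; 0% = full enzyme activity and -100% = no enzyme basal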
GLA spleen mod = qHTS Assay for Inhibitors and Activators of Human alpha-Galactosidase From Spleen Homogenate. Alpha-galactosidase A (Homo sapiens), P06280. human spleen homogenate, 4MU-alpha-Gal fluorescence, 40 min. Potency, µM (top dose mostly 80 µM), without a hit: at the highest dose activity change, negative = inhibition, hits mostly inhibitors. 240,000 tested, 0.008% active. AID 2107, 2009;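 note: potency is the fitted concentration of half-maximal effect; 0% = enzyme with vehicle and -100% = no enzyme basal signal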
Target sequence (P06280 32-429 limits assumed): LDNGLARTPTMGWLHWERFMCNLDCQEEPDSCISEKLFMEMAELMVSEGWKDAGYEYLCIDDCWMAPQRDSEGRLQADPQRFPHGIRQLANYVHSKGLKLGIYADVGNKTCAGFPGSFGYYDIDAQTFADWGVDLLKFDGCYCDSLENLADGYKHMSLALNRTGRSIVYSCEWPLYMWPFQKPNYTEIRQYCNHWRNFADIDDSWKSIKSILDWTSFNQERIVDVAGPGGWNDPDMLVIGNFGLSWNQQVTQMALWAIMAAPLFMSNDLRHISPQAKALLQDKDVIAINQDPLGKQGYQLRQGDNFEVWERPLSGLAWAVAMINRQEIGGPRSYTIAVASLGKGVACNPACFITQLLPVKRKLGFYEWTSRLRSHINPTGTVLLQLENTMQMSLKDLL
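Spleen homogenate 1 ug + cpd (titration) + 4-MU-alpha-D-galactopyranoside 1 mM; 37C 40 min; 50 mM citrate/phosphate pH 5.0, 0.01% Tween-20; stop pH 10; fluorescence 365/440; AC50 via Hill.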
GAA inhib = qHTS Assay for Inhibitors of Human alpha-Glucosidase as a Potential Chaperone Treatment of Pompe Disease. Lysosomal alpha-glucosidase (Homo sapiens), P10253. 200,000 tested, 0.005% active. purified human GAA, 4-MU-alpha-glucoside fluorescence. Potency, µM (titrated, usually from 76.9 µM), for inactives: top-dose activity change, negative = inhibition, usual class: inhibitors;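 note: potency is the fitted concentration of half-maximal effect; plate controls were uninhibited enzyme wells for no effect and no-enzyme background for full effect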
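Compounds are titrated up to 77 uM against 4 nM human enzyme. Substrate 4-methylumbelliferyl-alpha-D-pyranoside (400 uM) reacts 20 min at room temperature in pH 5.0 buffer; liberated 4-methylumbelliferone is read at 440 nm.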
GAA glycogen = qHTS Assay for Inhibitors and Activators of Human alpha-Glucosidase Cleavage of Glycogen. Lysosomal alpha-glucosidase (Homo sapiens), P10253. recombinant GAA, glycogen substrate, Amplex Red glucose oxidase fluorescence. Potency, µM (titrated, usually from 76.4 µM), for inactives: at the highest dose activity change, negative = inhibition, actives largely listed as inhibitors. 300,000 tested, 0.38% active;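 note: potency is the fitted concentration of half-maximal effect; 0% = full enzyme reaction and -100% = no-enzyme basal signal; the screen sought inhibitors and activators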
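qHTS, 1536-well; enzyme 4 nM final; cpd up to 77 uM; substrate bovine liver glycogen 30 ug; 50 mM citrate/phosphate pH 5.0, 0.01% Tween-20; 37 C, 40 min; Amplex Red detection 45 min RT; Hill fit → AC50.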
aGlu spleen mod = qHTS Assay for Inhibitors and Activators of Human alpha-Glucosidase From Spleen Homogenate | AID 2112, 2009 | human spleen homogenate, 4-MU-alpha-glucoside fluorescence | Potency, µM (titrated, usually from 79.9 µM), without a hit: top-dose activity change, negative = inhibition, actives largely listed as inhibitors | 240,000 tested, 0.006% active;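 note: potency is the fitted concentration of half-maximal effect; 0% = enzyme with vehicle and -100% = no enzyme basal signal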
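AC50 values come from Hill-equation fits of concentration-response data, normalized to no-enzyme and full-activity controls. Enzyme source: 1 ug human spleen homogenate; 1 mM fluorogenic 4-MU glucoside, pH 5.0 citrate buffer, 37 C, 40 min.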
Starred values were filed as active, the others as inactive; [ ] = dose if it differs, or a comment. Calls come from the whole dose curve; as a rule, active = well fitted curve in the direction sought with a large enough effect; inconclusive = small, poorly fitted or top-dose-only effect, or another doubt; inactive = no such curve, though single readings can be large; an effect the other way counts as inactive or inconclusive.

How did O=C1C2C3C=CC(CC3)C2C(=O)N1/N=C/c1ccc(O)c(O)c1 (configuration not stated) do in these assays?
GLA inh pH 4.5: -3; N370S GC mod: 0%; GLA spleen mod: -1%; GAA inhib: -1%; GAA glycogen: 7.1µM*; aGlu spleen mod: -4%

How did O=C(Nc1cc(S(=O)(=O)N2CCOCC2)ccc1N1CCOCC1)c1cc(=O)[nH]c2ccccc12 do in these assays?
GLA inh pH 4.5: -11; N370S GC mod: 4%; GLA spleen mod: -7%; GAA inhib: inconclusive; GAA glycogen: 28µM*; aGlu spleen mod: -17%

What do the screens show for `CN(CC(=O)Nc1cccc(F)c1)C(=O)/C=C/c1cc(Br)ccc1OC(F)F`?
N370S GC mod: 1%

Results for Cc1ccc(C)c(NC(=S)NNC(=O)c2ccco2)c1 ?
GLA inh pH 4.5: -9; N370S GC mod: -5%; GLA spleen mod: 9%; GAA inhib: 0%; GAA glycogen: 22µM*; aGlu spleen mod: 0%

Results for Nc1nonc1N/N=C/c1c(O)ccc2ccccc12 ?
GLA inh pH 4.5: -8; N370S GC mod: -4%; GLA spleen mod: 6%; GAA inhib: inconclusive; GAA glycogen: 9.9µM*; aGlu spleen mod: -2%

What do the screens show for `CCN1CCCc2cc(CN(CCN3CCOCC3)C(=O)Nc3ccc(C)c(C)c3)ccc21`?
GLA inh pH 4.5: 1; N370S GC mod: -19%; GLA spleen mod: -13%; GAA inhib: -5%; GAA glycogen: 11µM*; aGlu spleen mod: -1%

How did Cc1oc2c(O)c(O)ccc2c(=O)c1-c1cnn(-c2ccccc2)c1 do in these assays?
GLA inh pH 4.5: 2; N370S GC mod: 7%; GLA spleen mod: 10%; GAA inhib: -15%; GAA glycogen: 5.6µM*; aGlu spleen mod: -13%

Results for Cc1ccc(CNC(=O)CN(c2cc(C)cc(C)c2)S(=O)(=O)c2c(C)[nH]c(=O)[nH]c2=O)cc1 ?
GAA glycogen: -13%[76.3 µM]

How did c1ccc(CCNc2nc(-c3ccncc3)nc3ccccc23)cc1 do in these assays?
GLA inh pH 4.5: -1; N370S GC mod: 14µM*; GLA spleen mod: -5%; GAA glycogen: -3%; aGlu spleen mod: 0%

How did Cc1ccc2nc(-c3ccc(SCC(=O)O)nc3)[nH]c2c1 do in these assays?
GLA inh pH 4.5: -3; N370S GC mod: 14%; GLA spleen mod: 4%; GAA inhib: 3%; GAA glycogen: 3%; aGlu spleen mod: -1%

How did CCOC(=O)c1ccccc1NC(=O)N(C(C)C)C1CCN(C(C)=O)CC1 do in these assays?
GAA glycogen: 3%[76.3 µM]

Results for O=C(O)c1cc(N=Nc2ccc(-c3ccc(N=Nc4ccc(O)c(C(=O)O)c4)cc3)cc2)ccc1O ?
N370S GC mod: -8%; GLA spleen mod: -13%; aGlu spleen mod: -7%

How did O=C(Nc1ccc(C(F)(F)F)cc1)C1CCCN(c2cnccn2)C1 (configuration not stated) do in these assays?
GAA glycogen: -3%[76.3 µM]

How did [O-]/[N+](=C\c1ccccc1)[C@@H]1CCCC[C@@H]1/[N+]([O-])=C/c1ccccc1 do in these assays?
GLA inh pH 4.5: -9; N370S GC mod: -1%; GLA spleen mod: 6%; GAA inhib: 7%; GAA glycogen: 40µM*; aGlu spleen mod: 2%

What do the screens show for `CCOC(=O)Nc1sc(=S)n(C)c1C`?
GLA inh pH 4.5: -4; N370S GC mod: 13%; GLA spleen mod: 3%; GAA inhib: 3%; GAA glycogen: 7.9µM*; aGlu spleen mod: 8%

Results for O=C(O)c1ccc(N=C2SCC(=O)N2Cc2ccccc2)cc1 ?
GLA inh pH 4.5: 1; N370S GC mod: -9%; GLA spleen mod: -1%; GAA inhib: 12%; GAA glycogen: 14%; aGlu spleen mod: 4%

How did COc1ccc(C2CC(=O)c3cc(-c4nc(-c5cccc([N+](=O)[O-])c5)cs4)c(=O)n(-c4ccc(F)cc4)c3C2)cc1 (configuration not stated) do in these assays?
GAA glycogen: -1%[76.3 µM]

How did COc1ccc(Cl)cc1NC(=O)Cn1c(=O)n(Cc2ccco2)c(=O)c2cccnc21 do in these assays?
GAA glycogen: -12%[76.3 µM]

Results for C=CCn1c(-c2csc(-c3ccccc3)n2)n[nH]c1=S ?
GLA inh pH 4.5: 2; N370S GC mod: 4%; GLA spleen mod: 7%; GAA inhib: -2%; GAA glycogen: -7%; aGlu spleen mod: 6%

How did CC1CCc2c(nc3ncnn3c2NCCc2ccccc2F)C1 (configuration not stated) do in these assays?
GLA inh pH 4.5: -5; N370S GC mod: -28%; GLA spleen mod: -12%; GAA inhib: 10%; GAA glycogen: 4µM*; aGlu spleen mod: 2%

What do the screens show for `O=C(COc1ccccc1[N+](=O)[O-])N/N=C/c1ccc(O)c([N+](=O)[O-])c1`?
GLA inh pH 4.5: 2; N370S GC mod: 15%; GLA spleen mod: 2%; GAA inhib: -3%; GAA glycogen: 3%; aGlu spleen mod: -3%

How did Cc1ccc(NS(=O)(=O)c2ccc(C(=O)N3CCOCC3)cc2)cc1 do in these assays?
N370S GC mod: 1%

How did COc1cc(CNc2ccc3[nH]c(=O)[nH]c3c2)ccc1OCC(=O)NC(C)(C)C do in these assays?
GLA inh pH 4.5: -6; N370S GC mod: -8%; GLA spleen mod: -5%; GAA inhib: -3%; GAA glycogen: inconclusive; aGlu spleen mod: -3%

Results for Cc1ccccc1/C=N/Nc1nc2ccccc2[nH]1 ?
GLA inh pH 4.5: 0; N370S GC mod: -14%; GLA spleen mod: -7%; GAA inhib: -8%; GAA glycogen: inconclusive; aGlu spleen mod: -7%

What do the screens show for `CCCCc1ccc(NC(=O)Nc2cccnc2)cc1`?
N370S GC mod: 11µM*; GAA glycogen: 5%[76.3 µM]

Results for COC(=O)C1=C(C(=O)OC)[C@@H]2N(C)c3ccccc3[C@@]23C[C@@H](C(=O)OC)N(S(=O)(=O)c2ccc(C)cc2)C3=N1 ?
GLA inh pH 4.5: 5; N370S GC mod: -9%[12.8 µM]; GLA spleen mod: -3%[17.5 µM]; aGlu spleen mod: 7%[17.4 µM]
